The record followed here is PubChem BioAssay (NCI).

Test systems include DU-145 prostate; K-562 leukemia; MALME-3M melanoma; MDA-MB-231 breast; RXF 393 renal; SF-268 CNS; SF-295 CNS; SF-539 CNS; UACC-257 melanoma; M14 melanoma; HCT-15 colon; HT29 colon; SNB-19 CNS; U251 CNS; PC-3 prostate; SK-MEL-5 melanoma; UACC-62 melanoma; LOX IMVI melanoma; SK-MEL-28 melanoma; SNB-75 CNS.
Assay in all cases: NCI-60 one-dose screen, 48 h (100 = growth as untreated, 0 = no growth, -100 = all killed)
Common to all, as to settings: 10 µM unless noted

Compounds without any hit were thinned out: in the full panel of roughly 83,000, 20% have a hit.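 Step 1: grow cells in 96-well plates. Step 2: add test compound at a single concentration. Step 3: incubate 48 h. Step 4: record percent growth.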 Unmarked numbers belong to inactive results. Calls of active or inactive are those of the source. How the source made its calls: active means growth percent below 10; inactive means the rest.

`CCOC(=O)C1=C(C)NC(=O)NC1c1c(Cl)n(CCCl)c2ccccc12` (centres undefined): the growth in the experiment with DU-145 prostate was 107%; with K-562 leukemia it was 99.3%; in the experiment with MALME-3M melanoma, 94.4%; with MDA-MB-231 breast, 105%; in the experiment with RXF 393 renal it was 98.1%; in the experiment on SF-268 CNS it was 88%. Besides, the growth in the experiment on SF-295 CNS was 95.3%; in the experiment with SF-539 CNS, 97.2%; in the experiment on UACC-257 melanoma, 92.7%; in the experiment on M14 melanoma it was 98.2%; with HCT-15 colon it was 99.6%; in the experiment with HT29 colon, 107%. Moreover, the growth is 100% in the experiment on SNB-19 CNS; 94.4% in the experiment on U251 CNS; 91.7% in the experiment on PC-3 prostate; 102% in the experiment on SK-MEL-5 melanoma; 85.4% in the experiment on UACC-62 melanoma; 92.6% with LOX IMVI melanoma. The growth with SK-MEL-28 melanoma was 108%.
As for `C=C(C)[C@@H]1CC[C@]2(CO)CC[C@]3(C)[C@H](CC[C@@H]4[C@@]5(C)CC[C@H](NCO)C(C)(C)[C@@H]5CC[C@]43C)[C@@H]12`, the growth in the experiment on DU-145 prostate was -69.2% (active); with K-562 leukemia it was 0.949% (active); in the experiment with MALME-3M melanoma, -81.2% (active); in the experiment on MDA-MB-231 breast, -86.2% (active); in the experiment with RXF 393 renal, -79.3% (active); in the experiment with SF-268 CNS, 59.1%. In addition, the growth in the experiment with SF-295 CNS was 57.4%; with SF-539 CNS, -95.6% (active); with UACC-257 melanoma it was -51.6% (active); in the experiment with M14 melanoma it was -62.2% (active); in the experiment with HCT-15 colon, -80.7% (active); in the experiment on HT29 colon it was -39.4% (active). The growth in the experiment with SNB-75 CNS was -94.7% (active); with SNB-19 CNS, 42.3%; in the experiment with PC-3 prostate, -3.03% (active); in the experiment on SK-MEL-5 melanoma, -90.1% (active); with UACC-62 melanoma, 83.6%; with LOX IMVI melanoma, -99.8% (active). Besides, the growth in the experiment on SK-MEL-28 melanoma was -86.3% (active).
`O=C(Nc1nc2ccccc2s1)c1ccc(F)cc1`: the growth with DU-145 prostate was 108%; in the experiment on K-562 leukemia, 90%; in the experiment with MALME-3M melanoma, 96.2%; with MDA-MB-231 breast it was 95.5%; with RXF 393 renal, 107%; in the experiment with SF-268 CNS it was 114%. In addition, the growth is 103% in the experiment with SF-295 CNS; 102% with SF-539 CNS; 108% in the experiment on UACC-257 melanoma; 110% with M14 melanoma; 85.5% in the experiment with HCT-15 colon; 108% in the experiment on HT29 colon. Further, the growth in the experiment with SNB-19 CNS was 126%; in the experiment with U251 CNS, 99.7%; in the experiment on PC-3 prostate it was 96.6%; in the experiment with SK-MEL-5 melanoma, 91.3%; in the experiment with UACC-62 melanoma it was 89.5%; in the experiment on LOX IMVI melanoma, 101%. The growth with SK-MEL-28 melanoma was 114%.
`c1ccc([P+](c2ccccc2)(c2ccccc2)c2ccc3c4ccc([P+](c5ccccc5)(c5ccccc5)c5ccccc5)c5cccc(c6cccc2c63)c54)cc1`: the growth with DU-145 prostate was 19.5%; in the experiment on K-562 leukemia, 11.8%; in the experiment with MALME-3M melanoma, -13% (active); in the experiment with MDA-MB-231 breast it was 9.37% (active); in the experiment on RXF 393 renal it was 42.5%; in the experiment with SF-268 CNS, 24.4%. Moreover, the growth with SF-295 CNS is 3.75% (active); with SF-539 CNS, -27.1% (active); with UACC-257 melanoma, 15.2%; with M14 melanoma, 15.4%; in the experiment on HCT-15 colon, 66.2%; in the experiment on HT29 colon, 8.41% (active). Further, the growth in the experiment with SNB-19 CNS was 12.5%; with U251 CNS, 14%; in the experiment on PC-3 prostate it was 17.7%; in the experiment on SK-MEL-5 melanoma it was -57.6% (active); with UACC-62 melanoma, 15%; in the experiment with LOX IMVI melanoma it was 3.08% (active). Besides, the growth in the experiment on SK-MEL-28 melanoma was 4.81% (active).
With `CCc1ccc(CCCC(=O)O)cc1`, the growth was 102% in the experiment with DU-145 prostate; 98.9% in the experiment with K-562 leukemia; 107% with MALME-3M melanoma; 100% with MDA-MB-231 breast; 112% in the experiment with RXF 393 renal; 102% with SF-268 CNS. In addition, the growth with SF-295 CNS is 98.5%; in the experiment on SF-539 CNS it was 103%; with UACC-257 melanoma it was 106%; with M14 melanoma it was 94.2%; in the experiment on HCT-15 colon, 101%; with HT29 colon, 101%. In addition, the growth in the experiment with SNB-75 CNS is 87.9%; in the experiment with SNB-19 CNS, 95.7%; in the experiment with PC-3 prostate it was 96.8%; in the experiment with SK-MEL-5 melanoma, 102%; in the experiment on LOX IMVI melanoma it was 99.5%; with SK-MEL-28 melanoma it was 108%.
For the compound `COc1cccc(CNc2ccc3ncnc(Nc4ccc(F)c(Cl)c4)c3c2)c1`, the growth is 54.3% in the experiment with DU-145 prostate; 48.3% in the experiment on K-562 leukemia; 58.1% in the experiment on MALME-3M melanoma; 68.2% in the experiment on MDA-MB-231 breast; 65.9% with RXF 393 renal; 65.6% in the experiment with SF-268 CNS. The growth in the experiment on SF-295 CNS was 79.4%; with SF-539 CNS, 93.8%; in the experiment with UACC-257 melanoma it was 49.2%; in the experiment on M14 melanoma, 72.9%; in the experiment with HCT-15 colon, 53.2%; in the experiment on HT29 colon, 88.3%. Moreover, the growth in the experiment with SNB-75 CNS is 79.3%; in the experiment on SNB-19 CNS, 69%; with SK-MEL-5 melanoma, 89.5%; with UACC-62 melanoma it was 81.1%; in the experiment with LOX IMVI melanoma, 69.8%; in the experiment on SK-MEL-28 melanoma, 107%.
As to `Cc1cc(C(=O)Nc2ncc(Cc3cccc(C(F)(F)F)c3)s2)c2ccccc2n1`, the growth with DU-145 prostate was 57.4%; in the experiment with K-562 leukemia, 7.79% (active); in the experiment with MALME-3M melanoma, 26.8%; in the experiment on MDA-MB-231 breast, 56.4%; in the experiment with RXF 393 renal, 31.1%; with SF-268 CNS it was 37.2%. Moreover, the growth in the experiment on SF-295 CNS was 15.1%; in the experiment with SF-539 CNS, 21.9%; with UACC-257 melanoma it was 43.3%; with M14 melanoma, 3.81% (active); in the experiment on HCT-15 colon, 17.3%; with HT29 colon it was 8.85% (active). The growth in the experiment with SNB-19 CNS is 44.7%; in the experiment on U251 CNS, 18.5%; in the experiment on PC-3 prostate it was 26.7%; in the experiment on SK-MEL-5 melanoma, 0.694% (active); in the experiment with UACC-62 melanoma it was 9.95% (active); with LOX IMVI melanoma, 12.6%. The growth in the experiment with SK-MEL-28 melanoma is 40.4%.
As to `C=C(C)[C@@H]1CCC[C@]2(COS(=O)(=O)c3ccc(C)cc3)CC[C@]3(C)[C@@H](CC[C@@H]4[C@@]5(C)CCCNC(C)(C)[C@@H]5CC[C@]43C)[C@@H]12`, the growth in the experiment on DU-145 prostate was 0.903% (active); in the experiment with K-562 leukemia it was -33.4% (active); with MALME-3M melanoma, 4.1% (active); in the experiment on MDA-MB-231 breast, -10.3% (active); in the experiment with RXF 393 renal, -79.9% (active); with SF-268 CNS, 48.2%. For the same compound, the growth was -11.5% (active) in the experiment with SF-295 CNS; 71.9% with SF-539 CNS; 58.5% in the experiment on UACC-257 melanoma; -20.6% (active) in the experiment on M14 melanoma; -61.5% (active) in the experiment on HCT-15 colon; -50.8% (active) in the experiment on HT29 colon. In addition, the growth with SNB-19 CNS was 39%; with U251 CNS, -82.1% (active); with PC-3 prostate, 10.5%; in the experiment on SK-MEL-5 melanoma it was 92.1%; in the experiment on LOX IMVI melanoma, -86.5% (active); in the experiment with SK-MEL-28 melanoma, 68.3%.
